# HT1080 IDH1KD tx – qHTS for induction of synthetic lethality in tumor cells producing 2HG: qHTS for the HT-1080-IDH1KD cell line; Potency, µM (titrated, usually from 46.1 µM), for the others: at the top dose activity, negative = toxicity, actives largely listed as cytotoxic; AID 686971, 2013; 2% of 360,000 active; HT-1080 IDH1 knockdown viability, ATP luminescence, 48 h;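 further: potency means the concentration at half of the fitted maximal effect; 0% = DMSO wells and -100% = cell-free medium wells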
#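 Using the IDH1-knockdown HT-1080 line run in the same batch and compound series as the NT line, viability after 48 h at 37 °C was determined by CellTiter-Glo luminescence and expressed as % activity.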
# HT1080-NT tox – qHTS for induction of synthetic lethality in tumor cells producing 2HG: qHTS for the HT-1080-NT fibrosarcoma cell line; Potency, µM (doses to about 46.1 µM), without a hit: top-dose activity, negative = less viability, usual class: cytotoxic; 1.6% of 360,000 active; HT-1080-NT fibrosarcoma viability, CellTiter-Glo ATP luminescence, 48 h;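 further: NT is the 2HG producing partner of a matched IDH1 knockdown line; potency means the concentration at half of the fitted maximal effect; 0% = DMSO-treated cells and -100% = media-only wells without cells; nearly all actives have a fitted effect of over 55% in size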
#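 Viability of the 2HG-overproducing fibrosarcoma line after 48 hours of compound exposure at 37 degrees C was determined by luminescence with CellTiter-Glo, and concentration-effect curves were then fitted and categorized.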
# TDP1 cell noCPT – qHTS for Inhibitors of human tyrosyl-DNA phosphodiesterase 1 (TDP1): qHTS in cells in absence of CPT. DT40 Tdp1-/- hTDP1 cells, no CPT, ATP luminescence, 48 h. Potency, µM (series often up to 46.2 µM), inactives show top-dose activity change, negative = growth inhibition, usual class: inhibitors. 15% of 420,000 active; further: potency means the concentration at half of the fitted maximal effect; nearly all actives have a fitted effect of over 55% in size
#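 Cells were dispensed at 400 per well, compounds added by pin tool, plates incubated ≥48 hr at 37 °C, then CellTiter-Glo added for 30 min at room temperature before luminescence reading. Line: DT40 Tdp1-/- complemented with hTDP1; camptothecin omitted.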
# TDP1 cell CPT – qHTS for Inhibitors of human tyrosyl-DNA phosphodiesterase 1 (TDP1): qHTS in cells in presence of CPT | chicken DT40 Tdp1-/-;hTDP1 cells + 20 nM CPT, ATP luminescence, 48 h | Potency, µM (highest dose often 46.2 µM), without a hit: at the top dose activity change, negative = growth inhibition, hits mostly inhibitors | 12% of 420,000 active | AID 686979, 2013; further: potency means the concentration at half of the fitted maximal effect; nearly all actives have a fitted effect of over 55% in size
#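 Chicken DT40 Tdp1-/- cells stably complemented with human TDP1 were seeded at 400 cells/well in medium containing 20 nM camptothecin, exposed to pin-transferred compounds, and grown at 37 °C for at least 48 hr. Viability was read as ATP luminescence.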
# IL1B secr inh – qHTS for Inhibitors of Inflammasome Signaling: IL-1-beta AlphaLISA Primary Screen | activity change, % at 57.5 µM | THP-1 LPS/ATP IL-1B secretion, AlphaLISA, 16 h; stronger effect = lower value | 4.7% of 360,000 active | AID 743279, 2014; in the data active means activity change below about -50%; inconclusive means mostly about -30% to -49%
#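 THP-1 cells pretreated 1 hr with compounds (up to 57.5 uM final), then stimulated with LPS (250 ng/mL final) plus ATP (1.25 mM final); secreted IL-1B measured by AlphaLISA after 16 hr, decreased signal indicating inhibition.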
# The depositor's hits bear a star; ? = inconclusive; . = no result given; [ ] = remark or other dose. Only some compounds are listed: those with a hit (about 19% of all), similar ones and a draw of the others. Unless noted, the call rests on the fitted dose curve; in most records, active means well fitted curve in the direction sought with a large enough effect; inconclusive means small, poorly fitted or top-dose-only effect, or another doubt; inactive means no such curve, though single readings can be large; an effect the other way counts as inactive or inconclusive. Unless noted, on the % scale 0 is the no-effect control and ±100 the full control effect.
SMILES,HT1080 IDH1KD tx,HT1080-NT tox,TDP1 cell noCPT,TDP1 cell CPT,IL1B secr inh
O=C(N/C(=C/c1cccs1)C(=O)N1CCOCC1)c1ccccc1,16%,1%,-4%,-2%,-10
Cc1ccc(OCC(=O)N/N=C\c2c(C)n(C)c3ccccc23)c([N+](=O)[O-])c1,?,-29%,18µM*,?,?
COc1ccccc1-c1cn(CC[C@@H]2CC[C@H](NC(=O)C3CCC3)[C@@H](CO)O2)nn1,12%,-4%,-4%,-12%,25
COc1ccc2nc(N(Cc3cccnc3)C(=O)COc3ccccc3)sc2c1,.,.,-2%,-2%,.
Cc1nc(N2CCN(Cc3nc4ccccc4[nH]3)CC2)c2oc3ccccc3c2n1,?,-25%,18µM*,?,?
Cc1c(C)n(CCc2ccccc2)c2ncnc(NCCCN(C)C)c12,?,?,?,?,-72*
CC(NC(=O)C1c2ccccc2Oc2ccccc21)C1CCCO1 (stereo unspecified),1%,5%,2%,2%,-3
Cc1ccccc1NC(=O)c1ccc(CN2CCC(Cc3ccccc3)CC2)cc1,?,23µM*,21µM*,?,-83*
Cc1ccc(Cl)cc1N1CCN(C(=O)c2cc(S(=O)(=O)N3CCC(C)CC3)cn2C)CC1,.,.,15µM*,23µM*,.
Cc1csc(-c2nc3ccccc3n2C(C(=O)NC(C)(C)C)c2ccccc2)c1 (stereo unspecified),14%,15%,29µM*,?,0
CN(C)c1nc(N)nc(N(c2ccccc2)c2ccccc2)n1,1%,-2%,?,?,-13
O=C(OCCCN=C1NS(=O)(=O)c2ccccc21)c1ccccc1F,6%,4%,-26%,-9%,24
O=[N+]([O-])c1cc(CS(=O)(=O)Oc2ccc(Cl)cc2)c(O)c([N+](=O)[O-])c1,4%,16%,-20%,2%,13
COc1ccccc1CCCNC(=O)C1CCC(=O)N(CCc2cccc(F)c2)C1 (stereo unspecified),6%,3%,18µM*,?,11
C=CCSc1nc(N)c(C(=O)Nc2ccccc2OC)cc1C(=O)Nc1ccccc1,-12%,-3%,8.2µM*,8.2µM*,41
CC(C)(C)CC(C)(C)NC(=S)Nc1ccc(S(=O)(=O)N2CCOCC2)cc1,?,?,?,?,-71*
CCn1nc(-c2ccccc2)c(-c2ccccc2)c(C(=O)Nc2nc(C)c(C(C)=O)s2)c1=O,.,.,1.6µM*,1.6µM*,.
O=S(=O)(c1ccccc1)n1nc(-c2ccco2)nc1NCc1ccccc1,.,.,-22%,?,.
COc1ccc(/C=C/C(=O)c2ccc[nH]2)cc1OC,1%,-6%,?,-9%,-63*
COc1ccc(C2CC(c3cccc(C)c3)n3ncnc3N2)cc1 (stereo unspecified),4%,-1%,-24%,?,-8
COc1ccc(C)cc1S(=O)(=O)N1CCC(C(=O)NCCC2=CCCCC2)CC1,-15%,25%,?,?,24
Nc1nc2c(c(=O)[nH]1)N(C=O)C(CNc1ccc(C(=O)NC(CCC(=O)O)C(=O)O)cc1)CN2 (stereo unspecified),.,.,-5%,24%,.
COc1ccccc1Cc1c(-c2ccccc2)nc2cc(C)c(Br)c(C)n12,-19%,-19%,?,?,20
COc1ccc(CNC(=O)CC(c2ccc(OC)cc2)N2Cc3ccccc3C2=O)cc1 (stereo unspecified),.,.,16µM*,?,.

# Screening results deposited in PubChem by National Center for Advancing Translational Sciences (NCATS).
